Consider 39 compounds from PubChem BioAssay (NCI).

Compounds without any hit were thinned out: in the full panel of roughly 83,000, 20% have a hit.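 In brief: 96-well plates, 48 h treatment, single concentration, percent growth endpoint.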 A number with no mark means an inactive call. Calls of active or inactive are those of the source. Rule for the calls: active = growth percent below 10; inactive = the rest.

The first assay has as its system ACHN renal. Kind of assay: NCI-60 one-dose screen, 48 h (100 = growth as untreated, 0 = no growth, -100 = all killed). Conditions: 10 µM unless noted.
In the case of `CCCCCN(CCCCC)CCC[C@@H](C)[C@H]1CC[C@H]2[C@@H]3[C@H](OCCCN)C[C@@H]4C[C@H](OCCCN)CC[C@]4(C)[C@H]3C[C@H](OCCCN)[C@]12C`, the growth is 54.7%.
For `O=C(CN1CCOCC1)Nc1ccc(Cn2nnc3c2C(=O)c2nnn(Cc4ccc(NC(=O)CN5CCOCC5)cc4)c2C3=O)cc1`, the growth is 58.7%.
Regarding `COc1ccc(C(=O)/C=C/c2c(Cl)c3c(c(OC)c2Cl)OCC(=O)N3)cc1`, the growth was 41.8%.
With `CCOc1ccc(Nc2nc(-c3c(C)nc4ncccn34)cs2)cc1`, the growth was 20.5%.
Still for that read-out and setting: the same measure for `CC1=C(NCCN2CCCC2)C(=O)c2c(OCc3ccc(C(F)(F)F)cc3)cccc2C1=O`: 92.6%; for `CC/C(=C(\c1ccc(O)cc1)c1ccc(OCCN(C)CCN(C)C(=O)CCCCC(=O)c2c(C)[nH]c(/C=C3\N=C(c4ccc[nH]4)C=C3OC)c2C)cc1)c1ccccc1`: 92.5%; for `O=C(CCCN1CCOCC1)Nc1ccc(Cn2nnc3c2C(=O)c2nnn(Cc4ccc(NC(=O)CCCN5CCOCC5)cc4)c2C3=O)cc1`: 97.9%.
As to `COc1ccc2nc3cc(Cl)ccc3c(N3CCN(c4nccc(NCc5ccccc5)n4)CC3)c2c1`, the growth is 68.5%.
As for `O=C1CC(c2nc3ccccc3[nH]2)CN1C1CCCCC1` (stereo not given), the growth is 106%.
`O=C1Nc2ccccc2C12CC(c1ccc(Cl)cc1)=NN2` (stereo not given): the growth is 91%.
The same measure, in the same setting: the value for `O=C1/C(=C/c2ccc(Cl)cc2Cl)CN(S(=O)(=O)c2ccccc2)C/C1=C\c1ccc(Cl)cc1Cl` was 2.01% (active); that for `O=C(CCCCN1CCOCC1)Nc1ccc(Cn2nnc3c2C(=O)c2nnn(Cc4ccc(NC(=O)CCCCN5CCOCC5)cc4)c2C3=O)cc1` was -4.59% (active); that for `COc1ccc2nc3cc(Cl)ccc3c(N3CCN(c4nccc(Nc5ccccc5)n4)CC3)c2c1` was 52.1%.
Regarding `CC1=C(NCCN2CCCC2)C(=O)c2c(OCc3cccc(Cl)c3)cccc2C1=O`, the growth was 89.1%.
Same read-out and setting: the value for `NC1=CSC2=N/C(=C\c3ccc(Cl)cc3)C(=O)N12` was 88.3%; that for `Cc1sc2nc3[nH]/c(=C\c4ccc(Cl)cc4)c(=O)n3c(=O)c2c1C` was 101%; that for `COc1ccc2nc3cc(Cl)ccc3c(N3CCN(c4ccnc(N5CCN(C)CC5)n4)CC3)c2c1` was 36.9%.
The same measure, in the same setting: the same measure for `CN(C)CCCC(=O)Nc1ccc(Cn2nnc3c2C(=O)c2nnn(Cc4ccc(NC(=O)CCCN(C)C)cc4)c2C3=O)cc1`: 102%.
Still for that read-out and setting: the value for `CCCCCCCCCCCCCCCCNCCC[C@@H](C)[C@H]1CC[C@H]2[C@@H]3[C@H](OCCCN)C[C@@H]4C[C@H](OCCCN)CC[C@]4(C)[C@H]3C[C@H](OCCCN)[C@]12C` was -26.5% (active); that for `O=C(Nc1cccc2[nH]c(C(F)(F)F)nc12)c1ccc(Br)cc1F` was 33.5%.
As for `CCCCNc1ccc2c3c1cccc3c(=O)n1c3ccccc3nc21`, the growth was 81.8%.
Still for that read-out and setting: the value for `COc1ccc(/C=C2\N=C3SC=C(N)N3C2=O)cc1` was 33%; that for `COc1ccc2nc3cc(Cl)ccc3c(N3CCN(c4nccc(Nc5ccc(Cl)cc5)n4)CC3)c2c1` was 58.2%; that for `CC1=C(NCCN2CCCC2)C(=O)c2c(OCc3ccc(F)c(Cl)c3)cccc2C1=O` was 83.8%.
As for `O=C1C[C@H](N2C(=O)c3ccccc3S2(=O)=O)C2CO[C@@H]1O2`, the growth was 78.2%.
Turning to `Cc1ccc(S(=O)(=O)n2cc(-c3csc(-c4cn(C)c5ncccc45)n3)c3ccccc32)cc1`, the growth is 53%.
Take `COc1ccc(-c2cnoc2-c2cc(OC)c3c(c2)OCCO3)cc1`: the growth is 21.1%.
As for `COc1ccccc1-c1ccc2c(N)c(C(=O)c3ccc4c(c3)OCO4)sc2n1`, the growth was 88.6%.
The same measure, in the same setting: the same measure for `CC(=O)N1CC(Nc2ccc(OC(F)(F)F)cc2)=CC1=O`: 53.4%; for `O=c1c2cccc3c(Nc4c(F)cccc4F)ccc(c32)c2nc3ccccc3n12`: 88%; for `CCC(C)[C@@H]1NC(=O)[C@@H]2CCCN2C(=O)[C@H](Cc2ccccc2)NC(=O)[C@@H]2CCCN2C(=O)[C@H](Cc2ccccc2)NC(=O)[C@@H]2CCCN2C(=O)[C@H](Cc2ccccc2)NC1=O` (stereo not given in full): 103%.
Same read-out and setting: the same measure for `O=C1CC(c2nc3ccccc3s2)CN1C1CCCCC1` (stereo not given): 98.5%.
Still for that read-out and setting: the same measure for `O=C1Nc2ccccc2C12CC(c1ccccc1)=NN2` (stereo not given): 59.3%.
As to `CCN(CC)CCC(=O)Nc1ccc(Cn2nnc3c2C(=O)c2nnn(Cc4ccc(NC(=O)CCN(CC)CC)cc4)c2C3=O)cc1`, the growth was 87.6%.
Regarding `Cn1cc(-c2nc(-c3c[nH]c4ccccc34)cs2)c2cccnc21`, the growth was 56.8%.
On to `CCN(CC)CCCC(C)N/C(=C1\C(=O)NC(=O)\C1=C(/NC(C)CCCN(CC)CC)c1cccc(OC)c1)c1cccc(OC)c1` (stereo not given), for which the growth was -29% (active).

A further assay concerns CAKI-1 renal. The assay is described as above. Conditions: 10 µM unless noted.
`CCCCCN(CCCCC)CCC[C@@H](C)[C@H]1CC[C@H]2[C@@H]3[C@H](OCCCN)C[C@@H]4C[C@H](OCCCN)CC[C@]4(C)[C@H]3C[C@H](OCCCN)[C@]12C`: the growth was 75.8%.
On the same count and under the same terms, the value for `O=C(CN1CCOCC1)Nc1ccc(Cn2nnc3c2C(=O)c2nnn(Cc4ccc(NC(=O)CN5CCOCC5)cc4)c2C3=O)cc1` was 72.9%; that for `COc1ccc(C(=O)/C=C/c2c(Cl)c3c(c(OC)c2Cl)OCC(=O)N3)cc1` was 20.2%; that for `CCOc1ccc(Nc2nc(-c3c(C)nc4ncccn34)cs2)cc1` was 34.1%.
For `CC/C(=C(\c1ccc(O)cc1)c1ccc(OCCN(C)CCN(C)C(=O)CCCCC(=O)c2c(C)[nH]c(/C=C3\N=C(c4ccc[nH]4)C=C3OC)c2C)cc1)c1ccccc1`, the growth was 78.5%.
In the case of `O=C(CCCN1CCOCC1)Nc1ccc(Cn2nnc3c2C(=O)c2nnn(Cc4ccc(NC(=O)CCCN5CCOCC5)cc4)c2C3=O)cc1`, the growth is 88.6%.
With `COc1ccc2nc3cc(Cl)ccc3c(N3CCN(c4nccc(NCc5ccccc5)n4)CC3)c2c1`, the growth was 62.2%.
The same measure, in the same setting: the value for `O=C1CC(c2nc3ccccc3[nH]2)CN1C1CCCCC1` (stereo not given) was 94.2%.
On the same count and under the same terms, the value for `O=C1Nc2ccccc2C12CC(c1ccc(Cl)cc1)=NN2` (stereo not given) was 74.6%.
`O=C1/C(=C/c2ccc(Cl)cc2Cl)CN(S(=O)(=O)c2ccccc2)C/C1=C\c1ccc(Cl)cc1Cl`: the growth was -66.1% (active).
Still for that read-out and setting: the same measure for `O=C(CCCCN1CCOCC1)Nc1ccc(Cn2nnc3c2C(=O)c2nnn(Cc4ccc(NC(=O)CCCCN5CCOCC5)cc4)c2C3=O)cc1`: 7.17% (active); for `COc1ccc2nc3cc(Cl)ccc3c(N3CCN(c4nccc(Nc5ccccc5)n4)CC3)c2c1`: 51.2%.
On the same count and under the same terms, the value for `O=C(CCN1CCOCC1)Nc1ccc(Cn2nnc3c2C(=O)c2nnn(Cc4ccc(NC(=O)CCN5CCOCC5)cc4)c2C3=O)cc1` was 90.6%; that for `NC1=CSC2=N/C(=C\c3ccc(Cl)cc3)C(=O)N12` was 38.8%.
On the same count and under the same terms, the value for `Cc1sc2nc3[nH]/c(=C\c4ccc(Cl)cc4)c(=O)n3c(=O)c2c1C` was 105%; that for `COc1ccc2nc3cc(Cl)ccc3c(N3CCN(c4ccnc(N5CCN(C)CC5)n4)CC3)c2c1` was 49.7%.
In the case of `CN(C)CCCC(=O)Nc1ccc(Cn2nnc3c2C(=O)c2nnn(Cc4ccc(NC(=O)CCCN(C)C)cc4)c2C3=O)cc1`, the growth was 91%.
Same read-out and setting: the value for `CCCCCCCCCCCCCCCCNCCC[C@@H](C)[C@H]1CC[C@H]2[C@@H]3[C@H](OCCCN)C[C@@H]4C[C@H](OCCCN)CC[C@]4(C)[C@H]3C[C@H](OCCCN)[C@]12C` was -70.8% (active); that for `O=C(Nc1cccc2[nH]c(C(F)(F)F)nc12)c1ccc(Br)cc1F` was 14.6%.
As to `CCCCNc1ccc2c3c1cccc3c(=O)n1c3ccccc3nc21`, the growth is 43.2%.
Turning to `COc1ccc(/C=C2\N=C3SC=C(N)N3C2=O)cc1`, the growth was -33% (active).
Still for that read-out and setting: the same measure for `COc1ccc2nc3cc(Cl)ccc3c(N3CCN(c4nccc(Nc5ccc(Cl)cc5)n4)CC3)c2c1`: 46.4%.
Still for that read-out and setting: the value for `CC1=C(NCCN2CCCC2)C(=O)c2c(OCc3ccc(F)c(Cl)c3)cccc2C1=O` was 50.2%.
Take `O=C1C[C@H](N2C(=O)c3ccccc3S2(=O)=O)C2CO[C@@H]1O2`: the growth was -80.1% (active).
Same read-out and setting: the same measure for `Cc1ccc(S(=O)(=O)n2cc(-c3csc(-c4cn(C)c5ncccc45)n3)c3ccccc32)cc1`: 48.1%; for `COc1ccc(-c2cnoc2-c2cc(OC)c3c(c2)OCCO3)cc1`: 33.5%.
Still for that read-out and setting: the same measure for `COc1ccccc1-c1ccc2c(N)c(C(=O)c3ccc4c(c3)OCO4)sc2n1`: 70.2%; for `COc1ccc(/C=c2/c(=O)[nH]c3nc4sc(C)c(C)c4c(=O)n23)cc1`: 74.2%.
The same measure, in the same setting: the same measure for `O=c1c2cccc3c(Nc4c(F)cccc4F)ccc(c32)c2nc3ccccc3n12`: 62%; for `O=C1CC(c2nc3ccccc3s2)CN1C1CCCCC1` (stereo not given): 89.1%.
`Cc1cc(OCc2ccc(C(F)(F)F)cc2)c2c(c1)C(=O)C=C(NCCN1CCCC1)C2=O`: the growth was 53.1%.
For the compound `O=C1Nc2ccccc2C12CC(c1ccccc1)=NN2` (stereo not given), the growth was 22.8%.
The same measure, in the same setting: the value for `Cn1cc(-c2nc(-c3c[nH]c4ccccc34)cs2)c2cccnc21` was 29.7%.
On the same count and under the same terms, the same measure for `CCN(CC)CCCC(C)N/C(=C1\C(=O)NC(=O)\C1=C(/NC(C)CCCN(CC)CC)c1cccc(OC)c1)c1cccc(OC)c1` (stereo not given): 61.4%.
